DT40 TDP1 no CPT – qHTS for Inhibitors of human tyrosyl-DNA phosphodiesterase 1 (TDP1): qHTS in cells in absence of CPT | DT40 Tdp1-/- hTDP1 cells, no CPT, ATP luminescence, 48 h | Potency, µM (top dose mostly 46.2 µM), without a hit: top-dose activity change, negative = growth inhibition, actives largely listed as inhibitors | 15% of 420,000 active; note: potency is the fitted concentration of half-maximal effect; nearly all actives have a fitted effect of over 55% in size
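Camptothecin absent (DMSO only). Human TDP1-complemented DT40 knockout cells, 400 cells/well, 37 °C for minimum 48 hr; ATP measured via CellTiter-Glo, 30 min dark incubation, luminescence.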
TDP1 cell CPT – DT40-hTDP1 cell growth loss with CPT | Potency, µM (titrated, usually from 46.2 µM), for the others: at the highest dose activity change, negative = growth inhibition, usual class: inhibitors | chicken DT40 Tdp1-/-;hTDP1 cells + 20 nM CPT, ATP luminescence, 48 h | 12% of 420,000 active; note: potency is the fitted concentration of half-maximal effect; nearly all actives have a fitted effect of over 55% in size
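Cell growth measured by CellTiter-Glo luminescence after a minimum 48 h, 37 C compound exposure with 20 nM CPT in Tdp1-knockout DT40 cells stably expressing hTDP1, seeded 400/well; qHTS titration format.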
HT1080NT lethal – kills 2HG-producing HT-1080-NT fibrosarcoma cells | AID 686970 | HT-1080-NT fibrosarcoma viability, CellTiter-Glo ATP luminescence, 48 h | 1.6% of 360,000 active | Potency, µM (highest dose often 46.1 µM), without a hit: at the highest dose activity, negative = less viability, usual class: cytotoxic;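 note: NT is the 2HG producing partner of a matched IDH1 knockdown line; potency is the fitted concentration of half-maximal effect; 0% = DMSO-treated cells and -100% = media-only wells without cells; nearly all actives have a fitted effect of over 55% in size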
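Toxicity toward the 2HG-producing NT line was scored as %Activity, normalised to DMSO and no-cell wells, from CellTiter-Glo luminescence after 48 hours' treatment.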
HT1080 IDH1KD tx – toxicity to HT-1080 IDH1 knockdown cells (counter line); HT-1080 IDH1 knockdown viability, ATP luminescence, 48 h; Potency, µM (doses to about 46.1 µM), for inactives: at the highest dose activity, negative = toxicity, usual class: cytotoxic; 2% of 360,000 active;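 note: potency is the fitted concentration of half-maximal effect; 0% = DMSO wells and -100% = cell-free medium wells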
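Using the IDH1-knockdown HT-1080 line run in the same batch and compound series as the NT line, viability after 48 h at 37 °C was determined by CellTiter-Glo luminescence and expressed as % activity.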
IL1B secr inh – inflammasome signaling inhibition, IL-1 beta readout; THP-1 LPS/ATP IL-1B secretion, AlphaLISA, 16 h; stronger effect = lower value; activity change, % at 57.5 µM; 4.7% of 360,000 active; AID 743279; in the data active = activity change below about -50%; inconclusive = mostly about -30% to -49%
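Secreted IL-1B measured by AlphaLISA bead assay after 16 h compound exposure of THP-1 cells; compounds (final up to 57.5 uM) added 1 h before LPS (250 ng/mL) and ATP (1.25 mM) stimulation; lower signal means less secretion.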
The depositor's hits bear a star; ? = inconclusive; . = not tested or not shown; ! = not active in a repeat; [ ] = dose if it differs, or a comment. In the library only some 19% were active in any assay of this set; here they are far more common. Unless noted, calls come from the whole dose curve; as a rule, active = well fitted curve in the direction sought with a large enough effect; inconclusive = small, poorly fitted or top-dose-only effect, or another doubt; inactive = no such curve, though single readings can be large; an effect the other way counts as inactive or inconclusive. Unless noted, % is set by controls: 0 for no effect and ±100 for the full control effect.

SMILES	DT40 TDP1 no CPT	TDP1 cell CPT	HT1080NT lethal	HT1080 IDH1KD tx	IL1B secr inh
O=C1c2ccccc2C(=O)N1c1ccc(S(=O)(=O)N2CCN(c3ccccc3)CC2)cc1	3%	1%	15%	7%	39
CC1CCN(Cc2c(C(=O)N/N=C/c3cccc(Cl)c3)nnn2-c2nonc2N)CC1	?	?	4%	-8%	20
O=C(Nc1ccccc1)C1=C(N2CCOCC2)/C(=C/c2cccnc2)CC1	-13%	-5%	5%	0%	-25
Cc1ccc(-n2nc(CO)c(C(=O)NCc3cccs3)n2)cc1	1%	8%	.	.	.
COc1ccc(CN(C)C(=O)c2cc(-c3ccccc3)nc3ccc(C)cc23)c(OC)c1	5.8µM*	5.8µM*	?	?	?
Cc1cc(C)c(C(=O)COC(=O)c2cccnc2Cl)c(C)c1	3%	-12%	-1%	16%	-9
O=C(Nc1ccc(OC(F)(F)F)cc1)c1ccc(S(=O)(=O)N2CCOCC2)o1	16µM*	?	-11%	-6%	-51*
Cc1ccc(OCC(=O)c2cc(C)n(-c3ccccc3)c2C)c([N+](=O)[O-])n1	15µM*	?	0%	-28%	-5
COc1cccc(C(=O)Nc2cc(NC(=O)c3cccs3)ccc2C)c1OC	?	?	4%	1%	-15
COc1cccc(CNc2ccc(S(=O)(=O)N3CCCC3)cn2)c1	?	?	2%	-7%	8
CCCCCC(=O)Nc1cc(S(=O)(=O)O)cc2cc(S(=O)(=O)O)cc(O)c12	?	2%	10%	-2%	0
CC(C)(C)OC(=O)N(CCc1ccccc1)Cc1ccc(OCc2cccc(NC(=O)C3CCC3)c2)cc1	15µM*	21µM*	1%	-5%	0
Brc1cc2c(cc1CSc1ncccn1)OCO2	?	14%	-4%	-2%	-3
CNS(=O)(=O)c1ccc(Oc2ccc(S(=O)(=O)NC)cc2)cc1	?	15µM*	-12%	-11%	-7
COc1cc(-c2nc(-c3ccc(NC(=O)c4ccc(Br)o4)cc3)no2)cc(OC)c1OC	16µM*	13µM*	?	?	42
Brc1ccc2[nH]c3c(NCc4ccccn4)ncnc3c2c1	?	?	?	16µM*	.
S=C1NCCN1CC1CCN(CC2CCCC2)CC1	-4%	?	-3%	-4%	-21
COc1cccc(C(=O)NNC2OC(CO)C(O)C2O)c1 (stereo unspecified)	-2%	5%	-1%	0%	0
CCCCNC(=S)N(CCN(CC)CC)Cc1cc2cc3c(cc2[nH]c1=O)OCCO3	?	26µM*	-9%	-10%	?
FC(F)(F)c1cccc(NC(=S)N2CCN(c3cccc(C(F)(F)F)c3)CC2)c1	15µM*	?	-20%	?	-2
COc1ccc(OC)c(C(=O)Cn2c3[n+](c4ccc(C(F)(F)F)cc42)CCCCC3)c1	5.8µM*	5.2µM*	1%	23%	-5
Cn1nc(C(F)(F)F)c(C#N)c1N1CCN(c2cccc(C(F)(F)F)c2)CC1	?	?	18%	6%	-6
Cc1ccc(NC(=O)CN(C)C(=O)COC(=O)/C=C/c2cccs2)cc1	-23%	14%	1%	5%	-97*
Cc1nc(CCNC(=O)c2cccs2)cs1	-1%	0%	14%	4%	-16
O=C(NNC(=O)c1ccco1)c1ccco1	-8%	4%	0%	2%	-9
SMILES	DT40 TDP1 no CPT	TDP1 cell CPT	HT1080NT lethal	HT1080 IDH1KD tx	IL1B secr inh
CCc1ccccc1NCC(=O)Nc1ccc(Cl)c(C(F)(F)F)c1	16µM*	26µM*	?	?	.
O=S(=O)(Nc1cc(Cl)ccc1-n1cncn1)c1cc(Br)ccc1Br	5.8µM*	26µM*	?	?	-54*
CSc1ncc(-c2ccc(Cl)cc2)[nH]1	-21%	12%	-1%	12%	-9
Cc1c(NC(=O)COC(=O)/C=C/c2ccccc2Br)c(=O)n(-c2ccccc2)n1C	7%	-24%	5%	12%	?
CCOC(=O)c1sc2c(c1C)C(c1cccs1)C1=C(CCCC1=O)N2 (stereo unspecified)	16µM*	?	-21%	?	-4
CC(=O)C1CCC2C3CCC4=CC(=O)C=CC4(C)C3CCC12C (stereo unspecified)	12µM*	21µM*	-12%	-14%	-8
CCCCNC(=O)c1ccc2c(c1)NC(=O)C(CS(=O)(=O)Cc1ccc(F)cc1Cl)N2 (stereo unspecified)	-13%	2%	.	.	.
CCCc1cc(=O)oc2c(C)c(OCC(=O)c3ccc(N4CCCC4)cc3)ccc12	18µM*	?	12%	7%	6
CCCOc1ccc(NC(=O)CC2C(=O)N(c3ccccc3)C(=O)N2CCC(C)C)cc1 (stereo unspecified)	15µM*	?	.	.	.
NS(=O)(=O)c1ccc(CNC(=O)c2scc3c2CCCC3)cc1	10%	0%	0%	9%	34
CCCCCCCCCCCCCCCC[N+](C)(C)CC	0.52µM*!	1µM*	16µM*	16µM*	-1
C/C(=N\NC(=O)c1c(Br)c(C)nn1C)c1cccc(NC(=O)c2ccccc2F)c1	?	14%	17%	0%	-15
O=C(O)CCCNS(=O)(=O)/C=C/c1ccccc1	-20%	-2%	0%	1%	-1
CCCN(CCC)C(=O)Cn1c(=O)n(-c2cccc(C(F)(F)F)c2)c(=O)c2c(C)c(C)sc21	21µM*	23µM*	.	.	.
COc1cccc(SCc2noc(C(=O)NCCC(C)C)c2C(=O)NCCC(C)C)c1	15µM*	18µM*	?	-3%	-18
O=C(COc1ccccc1)N=C1SC2CS(=O)(=O)CC2N1c1ccc(F)cc1 (stereo unspecified)	25%	-1%	8%	14%	-21
CC(=O)Oc1ccc(C(=O)Nc2cc(C)on2)cc1	-3%	-13%	-16%	-10%	-8

Source: PubChem (National Center for Advancing Translational Sciences (NCATS))
